Bioassay records as filed in PubChem.
D1 antagonist = Antagonist of Human D 1 Dopamine Receptor: qHTS | D(1A) dopamine receptor (Homo sapiens), P21728 | HEK293 TREx D1 cells, calcium flux, dopamine EC80; stronger effect = lower value | activity change, negative = inhibition, % at 10 µM | actives 3.2% (n = 360,000); in the data active means activity change below about -30%; further: on the % scale 0 is the no-effect control and ±100 the full control effect
Target sequence (P21728 whole entry, looked up): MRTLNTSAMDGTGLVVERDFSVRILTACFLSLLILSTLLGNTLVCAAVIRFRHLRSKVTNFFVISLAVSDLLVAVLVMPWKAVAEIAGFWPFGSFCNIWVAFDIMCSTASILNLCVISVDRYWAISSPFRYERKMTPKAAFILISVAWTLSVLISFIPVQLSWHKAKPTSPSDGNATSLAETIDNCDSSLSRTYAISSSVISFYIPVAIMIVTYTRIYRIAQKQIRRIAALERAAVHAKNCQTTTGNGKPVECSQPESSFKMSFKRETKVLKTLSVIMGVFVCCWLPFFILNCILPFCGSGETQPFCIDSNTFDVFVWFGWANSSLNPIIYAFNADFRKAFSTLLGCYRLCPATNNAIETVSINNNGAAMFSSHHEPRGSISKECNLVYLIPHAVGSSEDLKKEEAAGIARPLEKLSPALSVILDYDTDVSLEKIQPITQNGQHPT
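HEK293 T-REx cells expressing inducible, force-coupled D1 receptor; no-wash Ca dye, 30–90 min RT. Cmpd → 180 s read at 1 Hz → EC80 DA → 180 s read.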
D3 antag = qHTS of D3 Dopamine Receptor Antagonist: qHTS. D(3) dopamine receptor (Homo sapiens), P35462. D3R cells, DiscoveRx beta-arrestin luminescence, antagonist mode; stronger effect = lower value. max response, negative = inhibition, %. actives 2.5% (n = 360,000); in the data active means max response below about -50%; inconclusive means no clear call, values can overlap the other calls; further: on the % scale 0 is the no-effect control and ±100 the full control effect
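Cells plated overnight at 1500 cells/well, then exposed to library compounds with dopamine controls for 90 minutes at 37 degrees C. DiscoveRx reagent added for 30–60 minutes at room temperature; luminescence read, quantitative HTS format.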
D1 PAM = Potentiators of Human D1 Dopamine Receptor: qHTS | D(1A) dopamine receptor (Homo sapiens), P21728 | HEK293 TREx D1 cells, calcium flux, dopamine EC20 potentiation | potentiation, % at 10 µM | actives 0.036% (n = 360,000); in the data active means potentiation above about 30%; further: 0% is about no effect
D3 ag = qHTS of D3 Dopamine Receptor Agonist: qHTS; D(3) dopamine receptor (Homo sapiens), P35462; D3R DiscoveRx beta-arrestin cells, luminescence, 90 min; max activation, %; actives 0.58% (n = 410,000); AID 652048, 2013; in the data active means max activation above about 30%; further: 0% is about no effect
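Agonist mode: compounds and dopamine controls were applied to plated cells for 90 min at 37 degrees C after an overnight attachment at 1500 cells/well. Luminescent read-out followed 30 - 60 minutes at room temperature with DiscoveRx detection reagent.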
D1 ag = Allosteric Agonists of the Human D1 Dopamine Receptor: qHTS; D(1A) dopamine receptor (Homo sapiens), P21728; HEK293 T-REx D1 cells, calcium flux, agonist mode; activation, % at 2 µM; actives 1% (n = 360,000); in the data active means activation above about 30%; further: 0% is about no effect
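Agonism was scored from calcium flux recorded over 180 s (1 read/s) after pintool compound addition, following a 10-cycle baseline. Cells were inducible force-coupled HEK293 TREx D1, plated overnight at 30 C and loaded with no-wash calcium dye.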
Starred values were filed as active, the others as inactive; ! = not active in a repeat. An excerpt weighted towards active compounds, which were near 6.1% of everything screened.

How did COc1ccccc1NC(=O)CC1Sc2ccc(C(F)(F)F)cc2NC1=O (stereo not given) do in these assays?
D1 antagonist: 3; D1 PAM: -2; D3 ag: 6; D1 ag: -1

What do the screens show for `CC(C)NC(=O)Cn1cc(S(=O)(=O)N2CCCC2)c(S(=O)(=O)N2CCCC2)c1`?
D1 antagonist: 12; D3 antag: 6; D1 PAM: -3; D3 ag: -6; D1 ag: 2

What do the screens show for `CC(C)(C)NC(=O)NC(=O)COC(=O)c1cccc(OC(F)F)c1`?
D1 antagonist: -31*; D3 antag: -25; D1 PAM: -2; D3 ag: -3; D1 ag: 8

What do the screens show for `Cc1nn(Cc2ccccc2)c(C)c1NC(=O)c1cc(-c2cccs2)on1`?
D1 antagonist: 49; D3 antag: inconclusive; D1 PAM: -5; D3 ag: 5; D1 ag: 10

How did S=C1SCN(Cc2ccccn2)CN1Cc1ccco1 do in these assays?
D1 antagonist: -15; D3 antag: -62*; D1 PAM: -4; D3 ag: -20; D1 ag: 2

Results for O=C(NCc1ccccc1)c1ccc2nnsc2c1 ?
D1 antagonist: -7; D3 antag: 6; D1 PAM: -5; D3 ag: -7; D1 ag: 2

Results for Cc1c(C)n(C)c2ccc(C(=O)NCCc3ccc(Cl)cc3)cc12 ?
D1 antagonist: -59*; D1 PAM: -4; D3 ag: -6; D1 ag: 5

How did CCOc1ccc(N/C(SC)=C(/C#N)C(N)=O)cc1 do in these assays?
D1 antagonist: -52*; D3 antag: -53*; D1 PAM: 9; D3 ag: 1; D1 ag: 1

What do the screens show for `CCOc1ccc(-c2c(C(=O)N/N=C/c3ccc(C)cc3)nnn2-c2nonc2N)cc1`?
D1 antagonist: 44; D3 antag: 1; D1 PAM: 27; D3 ag: 2; D1 ag: 44*

What do the screens show for `Cc1ccc(Nc2nc(N3CCOCC3)nc(N3CCOCC3)n2)cc1`?
D1 antagonist: 5; D3 antag: 9; D1 PAM: 2; D3 ag: -2; D1 ag: 0

What do the screens show for `COc1ccc(Cl)cc1NC(=O)c1c(NCc2cccs2)sc2c1CCCC2`?
D1 antagonist: -20; D1 PAM: 6; D3 ag: -5; D1 ag: 1

Results for Cc1c(Cl)cccc1NC(=S)NNS(=O)(=O)c1ccc([N+](=O)[O-])cc1 ?
D1 antagonist: 3; D3 antag: -2; D1 PAM: 1; D3 ag: 0; D1 ag: 2

Results for CCOC(=O)[C@]12CCCC=C1N(Cc1ccco1)C(=O)[C@H](CC(=O)NCC1CCCCC1)C2 ?
D3 antag: -20; D3 ag: -4

Results for CCN(CC)c1ccc(C(=O)Nc2ccc3nc(N(CC)CC)cc(C)c3c2)cc1 ?
D1 antagonist: -3; D1 PAM: -1; D3 ag: 0; D1 ag: -1

How did COc1ccc(-c2nc3scc(CCNS(=O)(=O)c4c(C)noc4C)n3n2)cc1OC do in these assays?
D1 PAM: 1; D3 ag: -16; D1 ag: -4

Results for C/C(=N\NC(=O)c1cc(Br)ccc1O)c1cccs1 ?
D1 antagonist: -12; D3 antag: -3; D1 PAM: -8; D3 ag: -5; D1 ag: 32*

Results for CC(=O)c1ccc(Nc2c3c(nc4ccccc24)CCCC3)cc1 ?
D1 antagonist: -42*; D3 antag: 17; D1 PAM: -11; D3 ag: -6; D1 ag: 4

What do the screens show for `CN(Cc1cnccn1)Cc1ccccc1OCC(O)CN1CCc2ccccc2C1` (stereo not given)?
D1 antagonist: -9; D3 antag: -83*; D1 PAM: -10; D3 ag: -20; D1 ag: 4

What do the screens show for `Cn1c(CSCc2ccc(Cl)c(Cl)c2)nnc1SCC(=O)Nc1nccs1`?
D1 antagonist: -26; D3 antag: 109; D1 PAM: -2; D3 ag: -1; D1 ag: 7

How did CC1=NNC(=O)/C1=C\c1cn(-c2ccccc2)nc1-c1cccs1 do in these assays?
D1 antagonist: -40*; D3 antag: inconclusive; D1 PAM: -18; D3 ag: -2; D1 ag: 7

Results for O=C(C[n+]1cc(-c2ccc(Cl)cc2)n2c1CCCCC2)c1ccccc1 ?
D1 antagonist: -2; D3 antag: -63*; D1 PAM: -5; D3 ag: -30; D1 ag: 0

How did Cc1cc(C(=O)N2CCC(Cc3ccccc3)CC2)ccc1[N+](=O)[O-] do in these assays?
D1 antagonist: -32*; D3 antag: -13; D1 PAM: -2; D3 ag: 7; D1 ag: 1

Results for Cc1c(Br)cc(F)c([S+](=O)([O-])N2CCN([S+](=O)([O-])c3ccc4c(c3)OCCO4)CC2)c1F ?
D1 antagonist: -29; D1 PAM: 3; D1 ag: 1

What do the screens show for `CC1=C(C(=O)Nc2cccc(C(=O)NC3CCCC(C)C3C)c2)SCCO1` (stereo not given)?
D1 antagonist: -3; D3 antag: 16; D1 PAM: -5; D3 ag: 2; D1 ag: 0

How did N#Cc1c(Cl)cccc1Oc1ccc([S+](=O)([O-])N2CCN([S+](=O)([O-])c3c(F)cccc3F)CC2)cc1 do in these assays?
D1 antagonist: -16; D1 PAM: -5; D1 ag: 1

How did CCc1ccc(CN2CCC(n3nccc3NC(=O)C3CCCC3)CC2)cc1 do in these assays?
D1 antagonist: 68; D3 antag: 1; D1 PAM: 32*; D3 ag: -31; D1 ag: 9

How did CN1C/C(=C/c2ccccc2[N+](=O)[O-])C(=O)/C(=C\c2ccccc2[N+](=O)[O-])C1 do in these assays?
D3 antag: -90*; D3 ag: -27

What do the screens show for `Clc1cccc(Cl)c1CSc1nnc(-c2ccncc2)s1`?
D1 antagonist: -16; D3 antag: 18; D1 PAM: 13; D3 ag: 8; D1 ag: 144*

Results for COc1ccccc1N1CCN(CC(C)N(C(=O)C2CCCCC2)c2ccccn2)CC1 (stereo not given) ?
D1 antagonist: -3; D3 antag: -70*; D1 PAM: -5; D3 ag: -36; D1 ag: 1
